We go through seven compounds from PubChem BioAssay (NCATS).

Where “and” joins values, the source holds several entries; their conditions need not be identical. Equal entries are not always repeated. Inconclusive results are not listed. Calls of active or inactive are those of the source. Unless noted, calls follow the shape of the dose curve; as a rule, active = well fitted curve in the direction sought with a large enough effect; inconclusive = small, poorly fitted or top-dose-only effect, or another doubt; inactive = no such curve, though single readings can be large; an effect the other way counts as inactive or inconclusive.

In assay [1] the target is T1, Hexokinase-4 (Homo sapiens) + Glucokinase regulatory protein (Homo sapiens) (UniProt P35557+Q14397). The assay can be described thus: qHTS assay for inhibitors of recombinant human GCK-GKRP interaction: ADP-Glo assay (AID 743206).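 Also: plate controls were DMSO plus enzyme for no effect and no enzyme for full effect.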 The procedure, abridged: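 GST-GCK and FLAG-GKRP (15 nM each in the dispensed mix, with 2 uM S6P) react with 0.4 mM ATP and 5 mM glucose (final) in Hepes pH 7.6 for 60 min at room temperature. ADP is measured by ADP-Glo luminescence.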

The target of assay [2] is T1, Hexokinase-4 (Homo sapiens) + Glucokinase regulatory protein (Homo sapiens). The assay can be described thus: qHTS assay for inhibitors of recombinant human GCK-GKRP interaction: HTRF assay (AID 743207).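 Also: 0% = DMSO with GCK present and -100% = DMSO wells lacking GCK.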 In outline:
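HTRF read-out (ex 320 nm; 615/665 nm emission) after 60 min RT equilibration of 5 nM GST-GCK, 5 nM FLAG-GKRP, 2 uM S6P, compound and anti-FLAG/anti-GST detection antibodies; signal normalized between DMSO wells with and without GCK.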

A short description of assay [3]: qHTS Assay for Identifying Gametocytocidal Compounds (AID 743244).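 Also: % is scaled to controls: 0 for no effect and ±100 for the full control effect; actives lower the fluorescent signal which means gametocytes are killed.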 Conditions: P. falciparum 3D7 stage III-V gametocytes, alamarBlue, 72 h; max response: stronger effect = lower value. The procedure, abridged:
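Compounds are pinned into medium, gametocytes (stage III–V, 3D7, 20,000 cells/well) added, and plates held 72 h at 37 °C in 5% CO2. AlamarBlue follows for 24 h before fluorescence reading.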

The nature of assay [4]: qHTS profiling of the MIPE4 collection as inhibitors of Plasmodium falciparum (3D7) proliferation (AID 743344; call rule not given here;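 also: scaled between DMSO vehicle wells and 0.29 µM artemisinin as full inhibition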). Particulars: P. falciparum 3D7 in erythrocytes, SYBR Green DNA fluorescence, 72 h; at 28.5 µM (top of the series) unless noted. The procedure, abridged: (§1)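 Erythrocytes infected with P. falciparum (0.3% parasitemia, 2.5% hematocrit) incubated with compounds 72 h at 37 C, 5% CO2. Lysis with saponin/Triton buffer containing SYBR Green I, overnight at room temperature in the dark; DNA fluorescence (485/535 nm) normalised to 0.29 uM artemisinin and DMSO.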

Assay [5] is described as follows: qHTS profiling of the MIPE4 collection as inhibitors of Plasmodium falciparum (DD2) proliferation (AID 743345; call rule not given here). Particulars: P. falciparum Dd2 in erythrocytes, SYBR Green DNA, 72 h; at 28.5 µM (top of the series) unless noted. In outline: as §1
The nature of assay [6]: qHTS profiling of the MIPE4 collection as inhibitors of Plasmodium falciparum (DD2) proliferation (Rep 2) (AID 743346; call rule not given here). Conditions: P. falciparum Dd2 in erythrocytes, SYBR Green DNA, 72 h; at 28.5 µM (top of the series) unless noted. In outline: as §1
The nature of assay [7]: qHTS profiling of the MIPE4 collection as inhibitors of Plasmodium falciparum (HB3) proliferation (AID 743347; call rule not given here;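 also: plate controls were DMSO vehicle wells for no effect and artemisinin wells for full effect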). Conditions: P. falciparum HB3 in erythrocytes, SYBR Green DNA, 72 h; at 28.5 µM (top of the series) unless noted. The procedure, abridged:
as §1

Assay [8] in a line: High-throughput drug toxicity screening in the BPDCN cell line Gen2.2 (AID 1224824; call rule not given here;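 also: cells exposed to compounds for 48 h before reading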). Particulars: Gen2.2 BPDCN cells; at 45.8 µM (top of the series) unless noted. The procedure, abridged: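 CellTiter-Glo luminescence after 48 h compound exposure of Gen2.2 cells; percent activity set with DMSO as 100% and bortezomib (9.2 uM final) as 0%. Cells seeded at 500 per well, RPMI + 10% FBS, 37 °C.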

A short description of assay [9]: High-throughput drug toxicity screening in the BPDCN cell line Cal-1 (AID 1224825; call rule not given here). Conditions: Cal-1 BPDCN cell viability, qHTS; at 45.8 µM (top of the series) unless noted. The procedure, abridged:
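Exponentially growing Cal-1 cells, 500 per well in phenol red-free RPMI with 10% FBS, were exposed to compounds for 48 h at 37 °C, 5% CO2. Viability was read by CellTiter-Glo luminescence and normalised to DMSO (100%) and 9.2 uM bortezomib (0%).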

Assay [10] is described as follows: qHTS assay for measurement of the activity of small molecule inhibitors on Zika virus induced Caspase-3 activity in human iPSC derived neural progenitor cells (hNPCs) (AID 1224857). Also: % of control where 0% means no effect; nearly all actives have a fitted effect of over 65% in size. In outline: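 Pretreat hNPCs with compound 1 h; infect ZIKV 2 FFU/cell; 6 h 37 C, 5% CO2; Caspase-Glo 3/7, 30 min RT; luminescence; normalize to no-virus and virus-only wells.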
Assay [11] in a line: qHTS Screen of the MIPE 4.0 Collection Against Ewings Sarcoma (EW8) (AID 1259255). Also: nearly all actives have a fitted effect of over 35% in size. Also: potency is read from the fitted curve at half-maximal effect.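 As to viability: 100% = DMSO-treated cells and 0% = medium-only wells without cells.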 The procedure, abridged: (§2)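 Compound titrations go onto adherent log-phase cells 4 h after seeding, incubate 48 h at 37C, then CellTiter-Glo luminescence reports viability relative to DMSO and cell-free controls.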
The nature of assay [12]: qHTS profiling for inhibitors of Plasmodium falciparum (3D7) proliferation (AID 743322).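 Also: infected erythrocytes exposed to compound for 72 h before lysis; 100% = DMSO vehicle wells and 0% = 0.29 µM artemisinin.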 Conditions: P. falciparum 3D7 proliferation, at 28.7 µM (top of the series). The procedure, abridged:
as §1

Assay [13] is described as follows: qHTS profiling for inhibitors of Plasmodium falciparum (DD2) proliferation (AID 743323; call rule not given here). Particulars: at 28.7 µM (top of the series), lower = more inhibition. The procedure, abridged:
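P. falciparum Dd2-infected erythrocytes (0.3% parasitemia, 2.5% hematocrit) exposed 72 h at 37 C, 5% CO2. Lysis with SYBR Green, overnight at room temperature, fluorescence 485/535 nm; normalized to 0.29 uM artemisinin and DMSO.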

A short description of assay [14]: qHTS profiling for inhibitors of Plasmodium falciparum (HB3) proliferation (AID 743324).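 Also: 100% = DMSO vehicle wells and 0% = artemisinin-treated control wells.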 Conditions: Plasmodium falciparum HB3 blood-stage proliferation; at 28.7 µM (top of the series). The procedure, abridged: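 P. falciparum HB3 grown in erythrocytes (0.3% parasitemia, 2.5% hematocrit final) with compound for 72 h at 37 C, 5% CO2. Parasite DNA detected by SYBR Green after saponin/triton lysis overnight; normalized to 0.29 uM artemisinin and DMSO.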

The nature of assay [15]: qHTS Screen of the MIPE 4.0 Collection Against Ewings Sarcoma (RDES) (AID 1259252). Also: nearly all actives have a fitted effect of over 35% in size. Also: potency is read from the fitted curve at half-maximal effect. The procedure, abridged: as §2
The nature of assay [16]: qHTS Screen of the MIPE 4.0 Collection Against Ewings Sarcoma (TC71) (AID 1259253). Also: nearly all actives have a fitted effect of over 40% in size. Also: potency is read from the fitted curve at half-maximal effect. In outline:
as §2

Assay [17] is described as follows: qHTS Screen of the MIPE 4.0 Collection Against Ewings Sarcoma (TC32) (AID 1259256). Also: nearly all actives have a fitted effect of over 45% in size. Also: potency is read from the fitted curve at half-maximal effect. The procedure, abridged: as §2
Assay [18] in a line: qHTS assay for cell viability of HEK293 cells (AID 743288). Also: % is scaled to controls: 0 for no effect and ±100 for the full control effect; nearly all actives have a fitted effect of over 50% in size. Particulars: ATP luminescence (CellTiter-Glo), 18 h; max response: stronger effect = lower value. The procedure, abridged: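 Environmental chemicals tested in qHTS format against parental HEK293 cells; 18 h treatment, 37 C; read-out ATP luminescence (CellTiter-Glo), 30 min RT development.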
The nature of assay [19]: qHTS assay for cell viability of the p53RE-bla HCT-116 cell line (AID 743292). Also: % is scaled to controls: 0 for no effect and ±100 for the full control effect; nearly all actives have a fitted effect of over 55% in size. The procedure, abridged: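 ATP-based luminescent viability (CellTiter-Glo, 30 min RT) after 16 h compound treatment at 37 C of p53RE-bla HCT-116 cells, seeded at 4,000 cells/well and rested 5 h before dosing.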
The nature of assay [20]: qHTS assay for measurement of the activity of small molecule inhibitors on Zika virus induced Caspase-3 activity in human astrocytoma cells (AID 1224859).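 Also: plate controls were ZIKV-infected untreated cells for no effect and uninfected cells for full effect.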 In outline: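 Human SNB-19 astrocytoma cells in RPMI 1640 with 10% FBS receive compound one hour ahead of Zika virus at 2 FFU/cell. After 6 h infection, caspase-3/7 activity is detected by Caspase-Glo luminescence.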

T1 sequence (P35557 whole entry, looked up): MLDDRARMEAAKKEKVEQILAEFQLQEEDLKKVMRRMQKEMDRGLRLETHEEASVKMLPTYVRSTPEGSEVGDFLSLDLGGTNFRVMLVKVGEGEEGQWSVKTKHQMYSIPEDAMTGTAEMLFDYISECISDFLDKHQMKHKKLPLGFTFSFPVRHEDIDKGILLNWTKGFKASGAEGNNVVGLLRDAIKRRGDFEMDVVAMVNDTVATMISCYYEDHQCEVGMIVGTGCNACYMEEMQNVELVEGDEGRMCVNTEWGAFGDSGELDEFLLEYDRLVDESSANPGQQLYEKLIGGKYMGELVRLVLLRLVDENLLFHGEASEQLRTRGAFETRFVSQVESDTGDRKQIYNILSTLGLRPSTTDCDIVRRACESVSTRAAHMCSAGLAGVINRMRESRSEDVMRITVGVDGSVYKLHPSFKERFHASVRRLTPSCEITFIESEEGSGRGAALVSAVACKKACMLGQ
T1 sequence (Q14397 whole entry, looked up): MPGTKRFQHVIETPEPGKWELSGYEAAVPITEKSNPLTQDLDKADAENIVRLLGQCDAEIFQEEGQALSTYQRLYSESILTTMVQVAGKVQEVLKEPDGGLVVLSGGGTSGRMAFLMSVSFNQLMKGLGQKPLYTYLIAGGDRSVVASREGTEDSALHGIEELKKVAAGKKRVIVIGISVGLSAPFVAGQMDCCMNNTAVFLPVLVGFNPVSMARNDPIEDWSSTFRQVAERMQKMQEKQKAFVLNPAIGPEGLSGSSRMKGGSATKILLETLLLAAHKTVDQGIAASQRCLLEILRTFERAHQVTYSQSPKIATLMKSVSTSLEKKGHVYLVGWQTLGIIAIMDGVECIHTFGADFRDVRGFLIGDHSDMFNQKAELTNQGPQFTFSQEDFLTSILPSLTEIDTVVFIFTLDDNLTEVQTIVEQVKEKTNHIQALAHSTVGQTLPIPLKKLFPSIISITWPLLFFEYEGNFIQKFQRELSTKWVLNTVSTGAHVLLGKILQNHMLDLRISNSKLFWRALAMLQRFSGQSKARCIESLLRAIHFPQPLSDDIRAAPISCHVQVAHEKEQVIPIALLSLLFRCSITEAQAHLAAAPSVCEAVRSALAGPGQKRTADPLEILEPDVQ

In the case of `NCCCCCC(=O)O`, the Potency entry in assay [1], in assay [2], in assay [10] and in assay [11] was “inactive” in each case. In addition, in assay [3], the max response is -0.169% (inactive) and -6.11% (inactive). In [4], this compound showed a parasite growth, % of DMSO control of 417%. Further, the parasite growth remaining, % of DMSO control (lower = more inhibition) in assay [5] was 91.3%. Also, the parasite growth, % of control (lower = inhibition) in assay [6] was 118%. This compound yielded a growth, % of control in assay [7] of 708%. Further, the cell viability, % of control (lower = more cytotoxic) in assay [8] is 140%. Besides, in assay [9], the viability (% of control) was 130%.
Consider `CC1(CN2CCC(n3c(=O)[nH]c4ccccc43)CC2)OCc2ccccc2-n2cccc21` (stereo unspecified), for which the max response in assay [3] is -18.7% (inactive) and -2.64% (inactive). For the same compound, the remaining parasite growth % (stronger effect = lower value) in [12] came to 21.2%. The activity, percent of control in assay [13] was found to be 17.6%. In assay [14], this compound came in with a remaining proliferation (% of control), lower = more inhibition of 0.0183%. The compound further returned a parasite growth, % of DMSO control in assay [4] of 10.9%. Also, the parasite growth remaining, % of DMSO control (lower = more inhibition) in assay [5] is 9.37%. Also, the parasite growth, % of control (lower = inhibition) in assay [6] worked out at 11%. Besides, in assay [7], the growth, % of control is 7.33%. In assay [8], the cell viability, % of control (lower = more cytotoxic) was 137%. The viability (% of control) in [9] came to 102%. In addition, the Potency entry in assay [10] is “inactive”. In addition, the Potency in [15] was 16.6 µM (active); in assay [16], 16.6 µM (active); in assay [11], 14.8 µM (active); in assay [17], 14.8 µM (active).
`CCC1(c2ccccc2)C(=O)NCNC1=O`: the Potency entry in assay [1], in [2], in assay [19], in assay [10] and in [20] was “inactive” throughout. In addition, the max response in assay [3] was 16.7% (inactive) and 25% (inactive); in [18], -2.05% (inactive) and -6.21% (inactive). Moreover, the parasite growth, % of DMSO control in assay [4] was found to be 109%. Also, the parasite growth remaining, % of DMSO control (lower = more inhibition) in assay [5] was 102%. In addition, the parasite growth, % of control (lower = inhibition) in assay [6] came out at 107%. This compound also registered a growth, % of control in assay [7] of 91%. In addition, the viability (% of control) in assay [9] came to 8.03%. Moreover, the Potency in assay [15] was 9.35 µM (active); in assay [16], 11.8 µM (active); in [11], 18.7 µM (active); in assay [17] it was 14.8 µM (active).
With `Cc1ccccc1N1C(=O)c2cc(S(N)(=O)=O)c(Cl)cc2NC1C` (stereo unspecified), the Potency entry in assay [2], in assay [10], in assay [20], in assay [15], in [16] and in [11] was “inactive” throughout. In assay [17], the Potency entry was “inactive”. For the same compound, the max response in assay [3] was 6.66% (inactive) and 10.8% (inactive) and 1.37% (inactive). The parasite growth, % of DMSO control in [4] was 92.5%. In addition, in assay [5], the parasite growth remaining, % of DMSO control (lower = more inhibition) was 51%. The parasite growth, % of control (lower = inhibition) in assay [6] was 83.2%. This compound had a growth, % of control in assay [7] of 72.5%. Further, the viability (% of control) in [9] was determined as 108%.
`O=C1N(c2ccccc2)c2ccccc2C1(Cc1ccncc1)Cc1ccncc1`: the Potency result in assay [1], in assay [2], in assay [10], in assay [11] and in assay [17] was “inactive” in each case. The max response in assay [3] is -4.76% (inactive) and 23.2% (inactive). For the same compound, the parasite growth, % of DMSO control in assay [4] amounted to 105%. In addition, the parasite growth remaining, % of DMSO control (lower = more inhibition) in assay [5] came to 86.2%. The parasite growth, % of control (lower = inhibition) in assay [6] worked out at 120%. Moreover, the growth, % of control in [7] turned out to be 106%. In addition, the cell viability, % of control (lower = more cytotoxic) in assay [8] is 266%. In addition, in assay [9], the viability (% of control) was 130%. Moreover, in assay [16], the Potency was 16.6 µM (active).
Consider `CC1(C)O[C@H]2CC(=O)OC[C@]23[C@H]2CC[C@@]4(C)[C@H](c5ccoc5)OC(=O)[C@H]5O[C@]54[C@]2(C)C(=O)C[C@@H]13`, for which, in assay [3], the max response is 0.83% (inactive). In addition, the parasite growth, % of DMSO control in [4] is 86.6%. Also, the parasite growth remaining, % of DMSO control (lower = more inhibition) in assay [5] was 122%. In addition, in [6], the parasite growth, % of control (lower = inhibition) turned out to be 82%. In [7], this compound gave a growth, % of control of 107%. Further, the cell viability, % of control (lower = more cytotoxic) in [8] was 131%. Besides, the viability (% of control) in assay [9] turned out to be 118%. The Potency entry in [10], in assay [15], in [16], in assay [11] and in [17] was “inactive” in each case.
Consider `CC(C)Cc1ccc(C(C)C(=O)O)cc1` (stereo unspecified), for which the Potency entry in assay [1], in assay [2], in [19], in assay [10], in assay [15] and in assay [16] was “inactive” throughout. The Potency entry in [11] and in assay [17] was “inactive” throughout. The max response is 19.9% (inactive) and 9.6% (inactive) in assay [3]; -10% (inactive) in [18]. Moreover, the parasite growth, % of DMSO control in [4] is 112% [at 9.64 µM]. Besides, the parasite growth remaining, % of DMSO control (lower = more inhibition) in [5] came to 99.8% [at 9.64 µM]. The parasite growth, % of control (lower = inhibition) in assay [6] came out at 162% [at 9.64 µM]. For the same compound, the growth, % of control in assay [7] came to 94.2% [at 9.64 µM]. Besides, in assay [8], the cell viability, % of control (lower = more cytotoxic) came to 116% [at 23.2 µM]. Also, in [9], the viability (% of control) came out at 113% [at 23.2 µM].
